Laboratory results from PubChem BioAssay AID1159580 (chemical genetic matrix, 2015).
Where “and” joins values, the source holds several entries; their conditions need not be identical. Equal entries are not always repeated. Out of some 5,500 compounds screened, about 2,000 (36%) were called active. Not shown: some 18% with an inconclusive outcome. Rule as the data show it: active = normalized growth mostly below about 0.91 (no sharp cut-off); inconclusive = no clear call, values can overlap the other calls; inactive = mostly above about 0.92. The list shows a part of the results.

Assay: chemical genetic growth profiling, strain panel (AID 1159580);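 also: tested at 20 µM; growth read once vehicle control cultures reached saturation at 30 °C; 1 = growth at the plate median or of vehicle wells; lower values mean less growth of the strain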
Details: S. cerevisiae deletion strains, growth OD

Measured: normalized growth

CCOc1ccc(C(=O)c2cc(O)c(OC)c(OC)c2O)cc1
active: locus YDR137W, strain rgp1, hits give low values 0.79 | locus YDR392W, strain spt3, hits give low values 0.455 | locus YER155C, strain BEM2 (second series), hits give low values 0.734
inactive: locus YAL021C, strain ccr4, hits give low values 1 | locus YAL026C, strain drs2, hits give low values 0.941 | locus YAL030W, strain snc1, hits give low values 0.993 | locus YBL061C, strain skt5, hits give low values 0.998 | locus YBR009C, strain hhf1, hits give low values 0.938 | locus YBR021W, strain FUR4, hits give low values 1.06 | locus YBR023C, strain chs3, hits give low values 0.997 | locus YBR171W, strain sec66, hits give low values 0.981 | locus YBR229C, strain ROT2, hits give low values 1.01 | locus YBR231C, strain swc5, hits give low values 0.987 | locus YBR279W, strain paf1, hits give low values 1 | locus YCL011C, strain gbp2, hits give low values 0.998 | locus YCL016C, strain dcc1, hits give low values 1 | locus YCL029C, strain bik1, hits give low values 1.01 | locus YCL061C, strain MRC1, hits give low values 1 | locus YCL069W, strain vba3, hits give low values 0.997 | locus YCR088W, strain abp1, hits give low values 0.997 | locus YDL005C, strain med2, hits give low values 1.01 | locus YDL035C, strain GPR1, hits give low values 1.02 | locus YDL040C, strain nat1, hits give low values 1.01 | locus YDL074C, strain BRE1, hits give low values 1.11 | locus YDL101C, strain DUN1, hits give low values 1.01 | locus YDL134C, strain PPH21, hits give low values 1.01 | locus YDL185W, strain tfp1, hits give low values 1.01 | locus YDL192W, strain arf1, hits give low values 0.957 | locus YDR001C, strain nth1, hits give low values 0.999 | locus YDR069C, strain doa4, hits give low values 0.969 | locus YDR101C, strain arx1, hits give low values 1 | locus YDR150W, strain NUM1, hits give low values 1.01 | locus YDR159W, strain sac3, hits give low values 0.97 | locus YDR162C, strain NBP2, hits give low values 0.983 | locus YDR195W, strain ref2 1.05 | locus YDR297W, strain sur2, hits give low values 0.995 | locus YDR318W, strain mcm21, hits give low values 0.99 | locus YDR334W, strain swr1, hits give low values 0.987 | locus YDR335W, strain msn5, hits give low values 0.999 | locus YDR388W, hits give low values 1.02 | locus YDR502C, strain sam2, hits give low values 1.02 | locus YEL003W, strain gim4, hits give low values 0.986 | locus YEL037C, strain rad23, hits give low values 0.99 | locus YEL061C, strain CIN8 (second series), hits give low values 0.992 | locus YER015W, strain faa2, hits give low values 0.999 | locus YER016W, strain bim1, hits give low values 0.995 | locus YER110C, hits give low values 1.03 | locus YER111C, strain swi4, hits give low values 0.989 | locus YER155C, strain BEM2, hits give low values 0.995 | locus YER167W, strain BCK2, hits give low values 1 | locus YFR010W, strain ubp6, hits give low values 0.98 | locus YGL078C, strain dbp3, hits give low values 1.03 | locus YGL086W, strain mad1, hits give low values 0.964 | locus YGL167C, strain pmr1, hits give low values 1 | locus YGL173C, strain kem1, hits give low values 0.988 | locus YGL227W, strain vid30, hits give low values 1.01 | locus YGL240W, strain doc1, hits give low values 0.985 | locus YGL248W, strain PDE1, hits give low values 1.04 | locus YGL253W, strain hxk2, hits give low values 1.01 | locus YGR135W, strain pre9, hits give low values 1.01 | locus YGR252W, strain gcn5, hits give low values 1.03 | locus YHR013C, strain ard1, hits give low values 0.985 | locus YHR027C, strain rpn1, hits give low values 0.991 | locus YHR030C, strain SLT2, hits give low values 1 and 0.941 | locus YHR079C, strain IRE1 (second series), hits give low values 1.03 | locus YHR079C, strain IRE1, hits give low values 0.938 | locus YHR094C, strain hxt1, hits give low values 1.01 | locus YHR129C, strain ARP1, hits give low values 1.03 | locus YHR142W, strain chs7, hits give low values 0.931 | locus YHR200W, strain rpn10, hits give low values 1.02 | locus YIL066C, strain RNR3, hits give low values 1.03 | locus YIL073C, strain SPO22, hits give low values 1.01 | locus YIL125W, strain kgd1, hits give low values 0.995 | locus YIR030C, strain dcg1, hits give low values 1.01 | locus YJL092W, strain hpr5, hits give low values 1 | locus YJL095W, strain BCK1 (second series), hits give low values 0.938 | locus YJL095W, strain BCK1, hits give low values 1.05 and 0.949 | locus YJL115W, strain asf1, hits give low values 1 | locus YJL129C, strain trk1, hits give low values 0.955 | locus YJL134W, strain LCB3, hits give low values 0.994 | locus YJL154C, strain vps35, hits give low values 1 | locus YJL164C, strain tpk1, hits give low values 0.969 | locus YJL166W, strain qcr8, hits give low values 0.974 | locus YJL168C, strain set2, hits give low values 1.01 | locus YJL187C, strain SWE1 (second series), hits give low values 1.03 | locus YJL187C, strain SWE1, hits give low values 0.991 | locus YJR043C, strain POL32, hits give low values 1.06
